# High-throughput results from PubChem.
# KB-V1 MDR tox: qHTS assay for MDR1-selective chemotherapeutics: Primary screen using the drug-selected MDR subline cells KB-V1. KB-V1 MDR cells viability, CellTiter-Glo, 72 h. Potency, µM (doses to about 46.1 µM), most hits filed as cytotoxic. hit rate 3.4% among 400,000. AID 1347076, 2019; also: potency is read from the fitted curve at half-maximal effect; % is scaled to controls: 0 for no effect and ±100 for the full control effect; nearly all actives have a fitted effect of over 60% in size
#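 In this primary screen, KB-V1 cells overexpressing P-gp are incubated with library compounds (lowest to highest concentration) for 72 h at 37 degrees C before a luminescent ATP viability read.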
# Giardia killer: Small Molecules that selectively kill Giardia lamblia: qHTS; Giardia lamblia trophozoite viability; AID 540267, 2011; activity change, % at 7.66 µM, hits read low; hit rate 0.15% among 340,000; in the data active = activity change below about -80%; inconclusive = between about -30% and that limit;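 also: parasites exposed to compound for two days anaerobically before the ATP read; % is scaled to controls: 0 for no effect and ±100 for the full control effect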
#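 Trophozoite viability was measured as ATP-dependent luminescence, read 15-30 min after reagent addition. Before that, parasites at 100 cells/well were exposed to compounds for 48 h, anaerobically, at 37 deg C.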
# S-ASM inh: Inhibitors of Secretory Acid Sphingomyelinase (S-ASM): qHTS; hit rate 0.006% among 340,000; placental ASM, HMU-PC fluorogenic substrate, 60 min; Potency, µM (top dose mostly 57.5 µM), without a hit: at the highest dose activity change, negative = inhibition, usual class: inhibitors; Sphingomyelin phosphodiesterase (Homo sapiens), P17405; also: potency is read from the fitted curve at half-maximal effect
# Target sequence (P17405 47-631 limits assumed): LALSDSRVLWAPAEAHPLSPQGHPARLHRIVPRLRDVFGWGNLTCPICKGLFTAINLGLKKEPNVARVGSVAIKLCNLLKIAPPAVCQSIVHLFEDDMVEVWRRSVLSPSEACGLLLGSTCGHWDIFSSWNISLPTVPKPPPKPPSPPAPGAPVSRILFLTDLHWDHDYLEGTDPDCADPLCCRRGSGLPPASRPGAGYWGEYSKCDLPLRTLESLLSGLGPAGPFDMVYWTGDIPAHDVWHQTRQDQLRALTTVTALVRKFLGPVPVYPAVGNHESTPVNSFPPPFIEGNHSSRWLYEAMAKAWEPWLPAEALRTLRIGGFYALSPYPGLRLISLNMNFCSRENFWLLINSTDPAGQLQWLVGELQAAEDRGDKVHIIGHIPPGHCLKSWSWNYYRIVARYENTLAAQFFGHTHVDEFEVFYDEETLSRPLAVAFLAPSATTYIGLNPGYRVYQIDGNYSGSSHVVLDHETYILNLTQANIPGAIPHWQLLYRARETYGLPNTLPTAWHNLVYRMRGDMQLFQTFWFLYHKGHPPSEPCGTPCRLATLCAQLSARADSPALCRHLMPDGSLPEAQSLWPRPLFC
#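 Human placenta-derived ASM preincubated with compound 10 min at room temperature, then reacted with 9 uM (final) fluorogenic HMU-PC substrate for 60 min at 37 C. Stop solution raises pH to 10; fluorescence read at Ex 386/Em 447 nm.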
# SW480 rereplic: A quantitative high throughput screen for small molecules that induce DNA re-replication in SW480 colon adenocarcinoma cells | hit rate 1.8% among 340,000 | AID 624297, 2012 | Potency, µM (top dose mostly 46.1 µM), for the others: top-dose re-replication activation, most hits filed as activators | SW480 DNA re-replication, Hoechst DNA content imaging, 48 h; also: potency is read from the fitted curve at half-maximal effect; % of control where 0% means no effect; nearly all actives have a fitted effect of over 55% in size
#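 Per well, 250 cells were exposed to pinned compound for 48 hr. Nuclear DNA was visualised with Hoechst (40 min, 37 C) and total object intensity recorded by fluorescence scanning.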
# KB-3-1 cytotox: qHTS assay for MDR1-selective chemotherapeutics: Primary screen using the parental adenocarcinoma cell KB-3-1; KB-3-1 viability, CellTiter-Glo ATP luminescence, 72 h; Potency, µM (doses to about 46.1 µM), actives largely listed as cytotoxic; hit rate 1.4% among 400,000; AID 1347075, 2019; also: potency is read from the fitted curve at half-maximal effect; % is scaled to controls: 0 for no effect and ±100 for the full control effect; nearly all actives have a fitted effect of over 60% in size
#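 Screening of KB-3-1 cells (DMEM, 10% FBS, phenol-red free) ran from lowest to highest compound concentration; after 72 h at 37 °C viability was read luminescently and curves fitted.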
# MCF10A rereplic: A quantitative high throughput screen for small molecules that induce DNA re-replication in MCF 10a normal breast cells; MCF 10A DNA re-replication, Hoechst nuclear intensity, 48 h; Potency, µM (highest dose often 46.1 µM), for inactives: at the highest dose activity, positive = re-replication, most hits filed as activators; hit rate 2.9% among 350,000; also: potency is read from the fitted curve at half-maximal effect; % of control where 0% means no effect; nearly all actives have a fitted effect of over 50% in size
# An asterisk follows results filed as active; i = inactive; ? = inconclusive; · = no result shown; [ ] = remark or other dose. Shown are actives, neighbours in structure and some others; about 6.9% of the full set was active somewhere. Unless noted, calls follow the shape of the dose curve; as a rule, active = well fitted curve in the direction sought with a large enough effect; inconclusive = small, poorly fitted or top-dose-only effect, or another doubt; inactive = no such curve, though single readings can be large; an effect the other way counts as inactive or inconclusive.
SMILES,KB-V1 MDR tox,Giardia killer,S-ASM inh,SW480 rereplic,KB-3-1 cytotox,MCF10A rereplic
O=C(c1ccccc1)N(Cc1ccc(F)cc1)Cc1nc2ccccc2c(=O)[nH]1,i,-11.5,-1.4%,4.11µM*,i,?
COc1ccc(NC(=O)CN(C)CC(=O)Nc2ccccc2SC)cc1,20.6µM*,-1.6,8.4%,-1.3%,i,-0.7%
CCOC(=O)c1c(-c2ccc(C)cc2)csc1NC(=O)CCSc1nnc2ccccn12,16.4µM*,3.4,150.4%,-2.3%,i,?
Cc1c(C(=O)Nc2ccccc2Br)oc2ccc(S(=O)(=O)N3CCCCCC3)cc12,i,·,·,·,i,·
CC(=O)Nc1ccc(NC2=Nc3ccccc3N3C2=Nc2c(c(C)nn2-c2ccccc2)C3c2ccccc2)cc1 (centres undefined),?,-14.5,5.0%,?,8.2µM*,?
CC(C)c1ccc(OCCCN2CCCC2)cc1,i,-13.6,1.5%,-0.9%,i,?
CCC(=O)N1c2ccccc2CC1C(=O)NCCc1ccc(SC)cc1 (centres undefined),i,·,·,·,i,·
CC(C)=N/N=c1\scc(C)n1Cc1ccco1,i,0.0,2.6%,-6.1%,i,13.7%
O=C(CCNS(=O)(=O)c1ccc(OC(F)(F)F)cc1)N1CCCC1,i,-2.5,2.0%,-2.5%,i,0.4%
O=C(COC(=O)c1ccc(NS(=O)(=O)c2cccs2)cc1)NCc1ccco1,?,40.8,2.0%,?,18.4µM*,9.2µM*
O=S1(=O)CCO[C@H]2CCCC[C@@H]2N1Cc1ccccc1,i,·,·,·,i,·
Cc1c(C(=O)NCc2ccccn2)oc2c(Cl)cccc12,8.2µM*,0.0,-2.2%,0.4%,i,12.1%
COc1ccc(CCNc2ncnc3c2cnn3-c2cc(Cl)ccc2C)cc1,?,·,·,·,i,·
CCC(=O)N1c2ccccc2CC1C(=O)NCCCN1CCN(c2ccccc2)CC1 (centres undefined),i,·,·,·,i,·
COc1cc2c(cc1OC)[C@@H](Cc1ccc(OCCC#N)cc1)N(C)CC2,i,9.3,84.2%,-2.8%,i,-12.6%
O=C(NC1CCCC1)c1ccccc1-c1ccccc1,14.6µM*,9.8,1.8%,-0.4%,i,-32.0%
CCCN1C(=O)/C(=C\c2ccncc2)SC1=Nc1ccccc1,?,4.2,-8.7%,-9.0%,i,?
Cc1cc(OC2CCCCC2)nc(-c2ccccc2O)n1,i,-0.5,-8.1%,10.0%,i,20.6µM*
COc1cccc(C2=CC(c3cc(Br)ccc3F)n3nnnc3N2)c1 (centres undefined),i,·,·,·,13µM*,·
CCc1nnc(NC(=O)C2CCN(c3ncnc4sc(C)c(C)c34)CC2)s1,?,-1.2,0.6%,-11.6%,i,2.2%
CCC(C)NC(=O)c1sc2ncccc2c1-n1c(C)ccc1C (centres undefined),i,·,·,·,?,·
CCCc1nn(C)c(C(=O)Nc2ccc3ccccc3c2)c1Cl,i,-6.1,2.0%,-3.3%,i,14.9%
CN1C(=O)[C@@](O)(CC(=O)c2ccccc2)c2cc(Br)ccc21,i,·,·,·,?,·
Cc1cccc(NS(=O)(=O)c2cc(C(=O)OC(C)C(=O)NCc3ccc4c(c3)OCO4)ccc2C)c1 (centres undefined),14.6µM*,9.0,-10.2%,14.8%,i,17.1%
Cc1cc(C)n(-c2ccn(Cc3ccc(Cl)cc3Cl)c(=O)n2)n1,7.31µM*,3.6,-3.4%,-4.1%,i,2.1%
SMILES,KB-V1 MDR tox,Giardia killer,S-ASM inh,SW480 rereplic,KB-3-1 cytotox,MCF10A rereplic
CC(C)[C@H](NS(=O)(=O)c1ccccc1)C(=O)Nc1ccccc1N1CCOCC1,8.2µM*,3.5,-2.3%,-2.1%,i,1.8%
O=S(=O)(c1ccccc1)N1N=C(c2ccc(Cl)cc2)CC1c1ccco1 (centres undefined),?,10.9,-3.9%,-1.4%,i,13.5%
COc1ccc(C)cc1S(=O)(=O)N1CCN(S(=O)(=O)c2cc(C)ccc2OC)CC1,?,14.0,-3.1%,-3.1%,i,-5.8%
COc1cccc(/C=C2\SC(=S)N(CCCC(=O)N3CCCCC3CCO)C2=O)c1 (centres undefined),i,10.1,-24.4%,2.9%,i,?
CSC1(SC2=NCCN2)SC2(NCCN2)S1,?,3.2,-1.0%,?,?,3.66µM*
Cc1cccc(-c2nc(Cn3c(=O)cc(-c4ccccc4)c4c(C)nn(C)c43)c(C)o2)c1,i,·,·,·,i,·
c1ccc(C2[C@H]3CN(Cc4cccnc4)[C@H](c4ccccc4)C34CC2(c2ccccc2)C4)cc1 (some centres undefined),i,3.3,-4.1%,-3.4%,?,1.0%
CCOc1ccc(NS(=O)(=O)c2ccc3[nH]cc(C(=O)N4CCCC4)c(=O)c3c2)cc1,i,·,·,·,i,·
COc1cccc(NC(=O)Cn2cc(C(=O)C3CCCCC3)c3ccccc32)c1,?,·,·,·,i,·
Cc1ccc(CNC(=S)NC2CCC(C(C)(C)C)CC2)cc1 (centres undefined),i,0.4,-5.9%,-4.8%,i,?
CN1CCN(S(=O)(=O)c2ccc(-c3ccc(Cl)cc3)cc2)CC1,13µM*,-5.5,3.8%,-6.5%,i,?
O=C(Nc1ccc2c(c1)CCC2)c1cc(S(=O)(=O)Nc2ccc(F)cc2)c(Cl)cc1Cl,18.4µM*,9.8,-16.8%,13.5%,?,?
Cc1cccc2cc(CN(CCN(C)C)C(=S)Nc3ccccc3)c(=O)[nH]c12,23.1µM*,9.5,-3.5%,?,i,7.8%
Cc1cc(C)c(Cn2c(=O)n(CCC(=O)NCCc3ccccc3)c(=O)c3ccccc32)c(C)c1,?,·,·,·,i,·
CCOc1ccc(CN(C)CC(O)COC(c2ccc(OC)cc2)c2ccc(OC)cc2)cc1 (centres undefined),?,-3.8,-1.2%[11.5 µM],?,?,18.4µM*
CCCc1nn(C)c(C(=O)Nc2cccc(CC)c2)c1Cl,18.4µM*,34.5,-0.9%,-11.6%,i,?
CCCCCCn1c2c(c(=N)c3c1CCC3)CCC2,i,22.9,0.7%,0.7%,2.06µM*,14.6%
Cc1ccc(C(=O)N2C(=O)c3cccc(N)c3C2=O)o1,i,5.1,9.4%,0.6%,i,-8.4%
Cc1ccc(Sc2c(CO)c(-c3ccccc3)nn2C)cc1,?,-5.5,-7.8%,0.82µM*,?,1.03µM*
CC(C)(C)c1ccc(CC(=O)N2CCC2(C)C(=O)Nc2cnc3ccccc3c2)cc1 (centres undefined),16.4µM*,·,·,·,?,·
Cc1cccc(C(=S)N2CCOCC2)n1,i,-18.5,4.1%,-21.1%,i,3.9%
